# Screening results (PubChem)
# An excerpt weighted towards active compounds, which were near 4% of everything screened.
# Autofluor counter: flagged as autofluorescent in microsphere protease counterscreen. AID 624483. fluorescence intensity (concentration not given with the values). 3.1% of 360,000 active. compound autofluorescence counterscreen, microsphere flow cytometry; hits give high values; in the data active = fluorescence intensity above about 16000; inconclusive = no clear call, values can overlap the other calls
# BoNT-A LC inh2: BoNT/A light chain protease inhibitors, primary screen, biochemical, flow cytometry, MLPCN library; Botulinum neurotoxin type A light chain protease (Clostridium botulinum A str. ATCC 3502); multiplex microsphere protease substrate cleavage; inhibition, % at 10 µM; 0.17% of 360,000 active; note: plate controls were buffer without enzyme for full effect and enzyme alone for no effect
# Anthrax LF prot: Bacillus anthracis LF protease inhibitors, primary screen, biochemical, multiplex microsphere, MLPCN library; 0.12% of 360,000 active; inhibition, % at 10 µM; AID 588501, 2011; multiplex microsphere protease cleavage assay; note: plate controls were buffer without enzyme for full effect and enzyme alone for no effect
# BoNT F protease: BoNT/F light chain protease inhibitors, primary screen, biochemical, flow cytometry, MLPCN library | Multiplex microsphere protease cleavage assay | inhibition, % at 10 µM | 0.22% of 360,000 active | AID 588497, 2011; in the data active = inhibition above about 35%, passing the limit was not always enough; inconclusive = no clear call, values can overlap the other calls; note: plate controls were buffer without enzyme for full effect and enzyme alone for no effect
# MazEF act: activators of E. coli MazEF toxin-antitoxin RNase, primary screen, biochemical, fluorescence, uHTS; AID 504720, 2011; FAM/BHQ RNA-DNA oligo cleavage fluorescence, 5 h; activation, % at 20 µM; Endoribonuclease toxin MazF (Escherichia coli (strain K12)), P0AE70; 0.32% of 350,000 active; in the data active = activation above about 50%
# Target sequence (P0AE70 whole entry, looked up): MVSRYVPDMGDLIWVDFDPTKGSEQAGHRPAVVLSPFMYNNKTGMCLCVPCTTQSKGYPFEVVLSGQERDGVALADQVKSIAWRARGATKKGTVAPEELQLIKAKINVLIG
# DUSP3 inh: VHR1 phosphatase inhibitors, primary screen, biochemical, absorbance, uHTS; AID 1654, 2009; 0.52% of 290,000 active; recombinant VHR phosphatase, pNPP absorbance; inhibition, % at 13.3 µM; Dual specificity protein phosphatase 3 (Homo sapiens), P51452; in the data active = inhibition above about 50%
# Target sequence (P51452 whole entry, looked up): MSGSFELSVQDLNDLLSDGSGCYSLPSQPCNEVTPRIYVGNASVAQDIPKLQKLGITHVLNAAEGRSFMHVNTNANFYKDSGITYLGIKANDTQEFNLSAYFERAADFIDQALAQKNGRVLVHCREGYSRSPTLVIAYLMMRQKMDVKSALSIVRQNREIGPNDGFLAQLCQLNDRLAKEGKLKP
# * hit, by the source's call; ? = inconclusive; nt = no result given. Cut-off read from the data, not from the text of the source, unless noted: active = inhibition above about 30%; inconclusive = no clear call, values can overlap the other calls; inactive = below that.
SMILES,Autofluor counter,BoNT-A LC inh2,Anthrax LF prot,BoNT F protease,MazEF act,DUSP3 inh
CCn1ncc(/C=C/C(=O)Nc2c(C)nn(CC)c2C)c1C,20272*,1.1,0.3,2.0,-0.2,24.5
CCOc1ncccc1C(=O)Nc1nnc(C2CC2)s1,5353,0.3,3.2,0.1,11.9,17.8
OC(COc1ccccc1)Cn1c2ccccc2c2ccccc21 (centres undefined),2109,0.1,-0.4,-3.6,-9.7,-7.2
C=CC[n+]1c(/C=C2\C=Cc3cc(C)ccc3N2CC)ccc2ccccc21,6139,3.4,-6.7,-24.6,19.5,19.7
CCn1c(SCC(=O)N/N=C/c2ccc(C)o2)nnc1-c1ccccc1,22380*,?,-2.1,0.1,1.5,-0.9
CCCCOc1ccc(N2C(=O)CC(N(O)c3ccccc3)C2=O)cc1 (centres undefined),9002,-0.9,-2.3,-18.2,2.0,18.9
Nc1nnc(CC2=CCCCC2)s1,22203*,-1.7,-9.2,-2.9,7.8,20.7
CCn1c(=O)cc(OCC(=O)NCc2cccnc2)c2ccccc21,23271*,?,0.3,-3.0,-5.7,-0.7
CC(=O)c1sc(NC(=O)CCCc2nc3ccccc3c(=O)[nH]2)nc1-c1ccccc1,8524,0.4,-5.7,-5.7,-1.7,nt
Cc1cccc(NS(=O)(=O)c2cc(OCC(N)=O)c(C)cc2Cl)c1,3361,-0.9,1.0,-2.0,-1.6,4.4
Cc1ccc(S(=O)(=O)Nc2cc(-c3nn(C)c(=O)c4ccccc34)ccc2N2CCOCC2)cc1,22492*,?,-3.8,4.1,6.6,8.7
CCCCCCCCN1C(=O)C(O)=C(C(C)=O)C1c1ccccn1 (centres undefined),31940*,-25.6,-5.2,-44.6,4.3,-4.7
COCC(C)n1c(SCC(=O)NCCC2=CCCCC2)nc2ccccc2c1=O (centres undefined),4510,0.1,-2.9,-14.0,4.7,2.1
O=C(NC1CCCCCC1)c1ccc(S(=O)(=O)NCc2ccco2)cc1,23471*,-1.0,-1.1,-1.3,-15.4,26.9
CCCC(NS(=O)(=O)c1ccc(Br)cc1)C(=O)O (centres undefined),25446*,-4.3,3.7,-8.7,-2.3,8.1
CCOC(=O)c1c(C)c(C(=O)NCc2ccccc2OC)c(C)n1C,22066*,-4.7,1.2,-6.4,-14.6,24.5
O=C1C2ON(c3ccccc3)C(c3ccncc3)C2C(=O)N1c1ccccc1 (centres undefined),20412*,-2.2,1.8,-3.2,1.5,23.5
O=C(CSc1nc2ccccc2c(=O)[nH]1)Nc1ccc(S(=O)(=O)N2CCCC2)cc1,16902*,?,0.8,-2.8,5.6,15.3
CCOC(=O)N1CCC(N(CCN(C)C)C(=S)Nc2ccc(OCC)cc2)CC1,nt,nt,nt,nt,nt,53.7*
O=C(CCOc1ccccc1)Nc1ccccc1F,3515,1.8,2.9,-13.4,3.4,-5.3
O=C(NNc1ccccc1[N+](=O)[O-])Nc1ccc(F)cc1,2030,-1.3,-1.2,-4.2,6.9,2.9
COc1ccc(NC(=O)c2cc(-c3cc(F)ccc3OC(C)C)n[nH]2)c(OC)c1,3823,0.3,-12.2,-5.9,nt,nt
Cc1ccc(S(=O)(=O)N2CCN(C(=O)N3CCOCC3)C2c2ccc(N(C)C)cc2)cc1 (centres undefined),21067*,?,-2.5,5.5,3.7,16.8
CCSc1nc2ccccc2n1C(=O)c1ccc(S(=O)(=O)N2CCCCC2)cc1,20953*,-3.0,-1.9,-3.9,-61.6,4.1
Cn1c(C(O)c2ccc(Cl)cc2)nc(Cl)c1Cl (centres undefined),3715,0.6,-3.4,0.6,-0.9,-6.1
O=C(Nc1nccs1)Oc1ccccc1,20333*,?,-7.4,1.7,1.4,27.4
COc1cc(C2C(C#N)=C(N)Oc3c2oc(CO)cc3=O)ccc1OC(C)C (centres undefined),20218*,?,-1.2,-2.0,0.5,-24.2
